Reference: PubChem BioAssay (NCI)
Compounds without any hit were thinned out: in the full panel of roughly 83,000, 20% have a hit.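 Step 1: grow cells in 96-well plates. Step 2: add test compound at a single concentration. Step 3: incubate 48 h. Step 4: record percent growth.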 The source made the active and inactive calls.

The compounds below were run on SNB-19 CNS (assay: NCI-60 one-dose screen, 48 h (100 = growth as untreated, 0 = no growth, -100 = all killed)). Conditions: 10 µM unless noted.
Experimental: Growth inhibition of the SNB-19 human tumor cell line is measured as a screen for anti-cancer activity. Cells are grown in 96 well plates and exposed to the test compound for 48 hours. Compounds are tested at a single concentration, which is 10^-5 M for most compounds. The reported endpoint is percent growth (GI% or GIPRCNT), where numbers from 0 - 100% represent growth inhibition, and numbers from -100% - 0 represent cell death. For example, a value of 40 represents 60% growth inhibition. A value of 0 means no net growth occurred over the course of the experiment. A value of -40 indicates 40% of cells at the beginning of the experiment died by the end of the experiment. A value of -100 means all cells are dead at the end of the experiment.
NCI-60 Human Tumor Cell Lines Screen was performed using the standard one-dose NCI protocol, which is described in more detail at https://dtp.cancer.gov/discovery_development/nci-60/default.htm.
Compounds with GIPRCNT values below 10 were considered active. Activity score was based on GIPRCNT using the following formula: […]
Score is 0 for GIPRCNT values of 100 or above, 50 for GIPRCNT values of 0, and 100 for GIPRCNT values of -100.

| Compound | growth |
| --- | --- |
| COc1ccc(C2CC(c3ccc(Nc4nc(Nc5ccc(F)cc5)nc(Nc5ccc(Cl)cc5)n4)cc3)=NN2C(C)=O)cc1 (stereo not given) | 79.3% (inactive) |
| COc1cc(C(=O)/C=C/c2c(Cl)nc3sccn23)cc(OC)c1OC | 83% (inactive) |
| CCCCn1c(=O)c(-c2cc(-c3ccc(Cl)cc3)nc(-c3ccc(Cl)cc3)c2)cc2cc(Cl)ccc21 | 96% (inactive) |
| COC1=C(C)C(=O)c2c(c(CCCl)c3n2CCC3OC(C)=O)C1=O (stereo not given) | 1.56% (active) |
| NC(=O)C1(Nc2ccc(Br)cc2)CCCC1 | 105% (inactive) |
| COc1cc(/C=C/C(=O)/C=C/c2cc(OC)c3c(c2OC)OCO3)c(OC)c2c1OCO2 | 55.4% (inactive) |
| CC(=O)N1N=C(c2ccc(Nc3nc(Nc4ccc(F)cc4)nc(Nc4ccc(Cl)cc4)n3)cc2)CC1c1ccc(Cl)cc1 (stereo not given) | 83.5% (inactive) |
| COc1cc2cc(Oc3ccc(NC(=O)Nc4ccc(F)c(C(F)(F)F)c4)cc3)c(C)nc2cc1OCCN1CCOCC1 | 25.1% (inactive) |
| CN1C(=O)CNC(=O)[C@H](NC(=O)c2nc3ccccc3cc2O)CSSC[C@H]1C(=O)NCCc1nc2ccccc2cc1O | 87% (inactive) |
| CCCCCCNC(=O)Oc1ccc(/C(=C(\C)c2ccc(Cl)cc2)c2ccc(OCCN(CC)CC)cc2)cc1 | 74.5% (inactive) |
| CCS(=O)(=O)c1ncnc2nc[nH]c12 | 97.9% (inactive) |
| COc1ccc(C(Cc2ccccc2)NCCN2CCOCC2)cc1 (stereo not given) | 106% (inactive) |
| Cc1cc(C)c(-c2c(N)cc(Br)cc2Br)c(N)c1 | 63.4% (inactive) |
| COc1ccc(/C=N/Nc2cc(=O)[nH]c3ccc(C)cc23)cc1 | 95.2% (inactive) |
| C=C1C(=O)O[C@H]2[C@H]1CC/C(COC(=O)NCCOCCOCC(=O)Nc1ccc(OC)c(C(N)=O)c1O)=C\CC[C@@]1(C)O[C@@H]21 | 77.8% (inactive) |
| COc1ccc(C(=O)C(C)C)c2ccccc12 | 108% (inactive) |
| O=C(/C=C/c1sc(Cl)nc1Cl)c1ccc(F)cc1 | 90.8% (inactive) |
| CCOc1cccc(NC2=C(Br)C(=O)C(C)=C(C)C2=O)c1 | 94% (inactive) |
| CCCCOc1ccc(/C=N/NC(N)=S)cc1 | 89.8% (inactive) |
| Fc1cc(-c2nnc3sc(-c4ccc(Cl)cc4Cl)nn23)c(Cl)cc1Cl | 79.5% (inactive) |

| Compound | growth |
| --- | --- |
| CC(=O)CC(c1cccs1)c1c(-c2ccccc2)[nH]c2ccccc12 (stereo not given) | 96% (inactive) |
| NS(=O)(=O)c1ccc(-n2nc(-c3ccc(Cl)cc3)c3ccccc3c2=O)cc1 | 85.6% (inactive) |
| CC1(C)C2CC1C1(/C=N/NC(N)=S)C(C2)C(C#N)(C#N)C1(C#N)C#N (stereo not given) | 94.8% (inactive) |
| CN1CCN(c2ccc(-c3cnc4c(-c5csc6ccccc56)cnn4c3)cc2)CC1 | 13.3% (inactive) |
| COc1ccc(-c2conc2-c2ccccc2)cc1 | 30.1% (inactive) |
| O=c1ccc(N=Nc2ccccc2)ccc1Cl | 81.8% (inactive) |
| CC(C)C(=O)Nc1ccc(-c2nc(-c3cccc(OCCN4CCOCC4)c3)c(-c3ccnc(Br)c3)[nH]2)cc1 | 51.4% (inactive) |
| CCOC(=O)NCCc1ccccc1 | 103% (inactive) |
| COc1cc(C2CC(c3ccc(SC)cc3)=NN2C(C)=O)cc(OC)c1OC (stereo not given) | 74.3% (inactive) |
| Cc1ccc(C(=O)NCCNc2nccc(-c3c(-c4cccc(F)c4)nc4sccn34)n2)cc1 | 69.5% (inactive) |
| COc1ccc(/C=C(/C#N)n2nnc3cccc(F)c32)cc1 | 24.6% (inactive) |
| COc1ccc(NC2=C(Br)C(=O)C(C)=C(C)C2=O)cc1 | 85.2% (inactive) |
| CCOc1c(B(O)O)cccc1-c1nc2ccc3[nH]ncc3c2c2c1CCCC2 | 85.2% (inactive) |
| COc1cc(CNS(=O)(=O)c2ccc(C)cc2)ccc1OCc1cn(-c2ccccc2)nn1 | 92.3% (inactive) |
| O=C(O)C(c1ccccc1)N1C(=O)CSC1=S (stereo not given) | 102% (inactive) |
| CCCCCCCCCCCCCCCCCC1OCC(COC(=O)O[C@]2(CC)C(=O)OCc3c2cc2n(c3=O)Cc3cc4ccccc4nc3-2)O1 (stereo not given in full) | 57.6% (inactive) |
| CCCCC[C@H](O)C/C=C1/C(=O)C=C[C@@H]1C/C=C\CCCC(=O)O | 83.4% (inactive) |
| C=C1C(=O)O[C@H]2[C@H]1CC/C(COC(=O)C(C)c1ccc(CC(C)C)cc1)=C\CC[C@@]1(C)O[C@@H]21 (stereo not given in full) | 64.1% (inactive) |
| O=C1NC(=O)C(c2ccccc2)(c2ccccc2)N1Cc1cn(-c2c3ccccc3nc3ccccc23)nn1 | 89.4% (inactive) |
| COC(=O)C(Cc1ccccc1)NC(=O)NC(=O)NC(=O)CI (stereo not given) | 126% (inactive) |
